Most compounds without a hit are left out; they make up all but 3.7% or so of the library.
Anthrax LF inh2 – Bacillus anthracis LF protease inhibitors, primary screen, biochemical, multiplex microsphere, MLPCN library; Lethal factor (Bacillus anthracis), P15917; multiplex microsphere protease cleavage assay; inhibition, % at 10 µM; hit rate 0.12% among 360,000; AID 588501, 2011; also: plate controls were buffer without enzyme for full effect and enzyme alone for no effect
BoNT F protease – BoNT/F light chain protease inhibitors, primary screen, biochemical, flow cytometry, MLPCN library; hit rate 0.22% among 360,000; inhibition, % at 10 µM; Botulinum neurotoxin type F light chain protease (Clostridium botulinum); Multiplex microsphere protease cleavage assay; AID 588497, 2011; in the data active = inhibition above about 35%, passing the limit was not always enough; inconclusive = no clear call, values can overlap the other calls; also: plate controls were buffer without enzyme for full effect and enzyme alone for no effect
BoNT-A LC inh2 – BoNT/A light chain protease inhibitors, primary screen, biochemical, flow cytometry, MLPCN library. Botulinum neurotoxin type A light chain protease (Clostridium botulinum A str. ATCC 3502). multiplex microsphere protease substrate cleavage. inhibition, % at 10 µM. hit rate 0.17% among 360,000. AID 588499, 2011; also: plate controls were buffer without enzyme for full effect and enzyme alone for no effect
BH1578 lux ind – inducers of Vibrio cholerae quorum light production without autoinducers, primary screen, BH1578 luxS cqsA deficient, single point. V. cholerae BH1578 lux reporter, luminescence, 6 h. activation, % at 18.7 µM. hit rate 0.16% among 350,000; in the data active = activation mostly above about 9.7%, no sharp cut-off; inconclusive = no clear call, values can overlap the other calls; inactive = mostly below about 3.7%
Autofluor counter – counter-screen for toxin protease inhibitors: compound fluorescence | compound autofluorescence counterscreen, microsphere flow cytometry; hits give high values | fluorescence intensity (concentration not given with the values) | hit rate 3.1% among 360,000; in the data active = fluorescence intensity above about 16000; inconclusive = no clear call, values can overlap the other calls
BJeLR lethal – MLPCN primary cell-based screen for lethality selective to Ras in HRASV12 cells; BJeLR (HRASV12) viability, CellTiter-Glo ATP luminescence, 48 h; inhibition, % (test concentration not listed); hit rate 0.17% among 300,000; in the data active = inhibition above about 50%; inconclusive = no clear call, values can overlap the other calls
The depositor's hits bear a star; i = inactive; ? = inconclusive; · = no result shown. Rule as the data show it, unless noted: active = inhibition above about 30%; inconclusive = no clear call, values can overlap the other calls; inactive = below that.

SMILES | Anthrax LF inh2 | BoNT F protease | BoNT-A LC inh2 | BH1578 lux ind | Autofluor counter | BJeLR lethal
O=C(Nc1cccc2c1CCCC2)c1cc(C2CCCCN2C(=O)CCCc2ccccc2)on1 (stereo not given) | -5.7 | 2.6 | 0.0 | -0.2 | 3126 | ·
CCN(CC)c1ccc(C(=O)c2ccccc2C(=O)O)c(O)c1 | -2.3 | -5.0 | ? | -1.9 | 23518* | 5.3
CS(=O)(=O)N1CCN(C(=O)Cc2cccs2)CC1 | -1.4 | -2.3 | ? | -0.6 | 16441* | -5.0
COc1cccc(CNC(=O)[C@@H]2CCCN2C(=O)[C@H]2CCCCN2C(=O)c2cccs2)c1 | -9.0 | -5.0 | 0.2 | · | 5131 | ·
Cc1ccc(-c2nc(C=Nc3ccc(O)cc3)c(O)o2)cc1 | 6.5 | 2.8 | -1.6 | -0.2 | 3595 | -4.4
Cc1ccc(-n2c(Cc3cccn3C)nnc2SCC(=O)Nc2ccc3c(c2)OCO3)cc1 | -0.9 | -4.2 | -0.7 | -0.4 | 24086* | 2.1
COC(=O)c1ccc(-n2nc(C(F)(F)F)c3c2-c2ccoc2CC3)cc1 | -2.3 | 7.7 | -1.2 | -0.2 | 4835 | -14.5
COc1ccc(CN2C[C@@H](CO)O[C@@H](n3cnc4c(NCCO)ncnc43)C2)cc1 | -6.1 | -2.9 | -0.2 | i | 3523 | ·
Cc1cc(C(=O)OCC(=O)NCc2ccccc2)c2ccccc2n1 | -1.7 | 3.6 | 3.7 | -0.9 | 5922 | ·
O=C1CCCC[C@@H](CO)[C@H](O)C[C@H](c2ccccc2)O1 | -5.4 | -1.1 | 0.8 | · | 5881 | ·
CC1(c2nc3ccccc3[nH]2)CCCC2=Nc3ccccc3CN21 (stereo not given) | -8.1 | -3.3 | -0.1 | · | 5697 | ·
Cc1ccc(NC(=O)COC(=O)c2ccco2)cc1S(=O)(=O)N1CCCCC1 | -2.3 | -0.9 | -0.1 | -0.7 | 3578 | ·
O=S1(=O)N[C@@H](Cc2ccccc2)COc2cccc(N3CCC[C@H]3CO)c21 | 1.6 | 5.9 | 0.3 | · | 5990 | ·
CC(C)COc1ccc(-c2nnc(-c3ccncc3)o2)cc1 | -2.5 | -10.9 | -4.1 | i | 17655* | 11.9
COc1cc2c(cc1OC)C(=NO)CCCC2 | 0.5 | 5.7 | 0.1 | -2.6 | 4005 | ·
COc1cc(NC(=O)C2CCCCC2)c(OC)cc1NC(=O)CCC(=O)NCc1ccco1 | -1.3 | 0.5 | 0.7 | i | 22591* | -2.9
CCOC(=O)C1CCCN(C(=S)Nc2ccc(C)cc2C)C1 (stereo not given) | -0.7 | -1.5 | 0.2 | -6.0 | 16244* | -1.6
CN(Cc1cnc2nc(N)nc(N)c2n1)c1ccc(C(=O)N[C@@H](CCC(=O)O)C(=O)O)cc1 | 2.8 | -5.9 | -0.4 | -0.6 | 5295 | 75.9*
C=CCn1c(N2C(=O)CC(Cc3ccccc3)C2=O)nc2ccccc21 (stereo not given) | -2.3 | -2.2 | -0.6 | 11.1 | 22688* | 1.8
Cc1cn([C@H]2C[C@H](O)[C@@H](/C=C/C(=O)NCCC(C)C)O2)c(=O)[nH]c1=O | -10.3 | -7.5 | -0.4 | · | 6101 | ·
Cc1ccc(NC(=O)c2ccc(OCc3c(C)noc3C)cc2)cc1 | · | · | · | · | · | 3.9
CC(C)CNC(=O)C1(C)CCCN1C(=O)c1cccnc1 (stereo not given) | -0.1 | 2.6 | -0.1 | 2.2 | 3513 | ·
CCOC(=O)N1CCN(c2cc3[nH]c(=S)[nH]c3cc2F)CC1 | 0.0 | 7.8 | 7.5 | -1.0 | 21312* | -2.6
Cc1ccc(CN(c2ccc(C(=O)Nc3ccc4c(c3)OCO4)cc2)S(C)(=O)=O)cc1 | -1.1 | -1.6 | 1.8 | -2.4 | 15731 | -25.3
C=CCOC(=O)COc1ccc2c(C)c(CC)c(=O)oc2c1 | -1.4 | -3.1 | -1.0 | i | 23645* | 5.6
Cc1sc2ncn(CC(=O)NCCCC(=O)N3CCCCC3)c(=O)c2c1C | 1.6 | 1.2 | 0.0 | 1.6 | 6046 | -2.0
Cc1ccsc1CN1CCN(c2ccccn2)CC1 | -1.8 | 8.3 | 3.2 | i | 21639* | -16.4
CN(C(=S)NC(=O)c1ccccc1)C1CCCCC1 | -0.3 | 1.5 | 0.3 | 0.4 | 5309 | 6.8
COc1cccc(CNC(=O)[C@@H]2CCCN2C(=O)[C@H]2CCCCN2C(=O)c2ccccc2)c1 | 4.5 | 1.2 | 0.2 | · | 5670 | ·

High-throughput results deposited in PubChem by several laboratories.
